# Assay results reported in article PMC9911399, “Two distinct binding modes provide the RNA-binding protein RbFox with extraordinary sequence specificity”.
# Substitutions are numbered along the chain they refer to; changes in the protein carry UniProt numbers. Over roughly 16,000 sequences, “ka relative to ugcaugu” has its median near 0.096; the highest 2% begin near 0.35. This excerpt belongs to a sample that is enriched for the highest values.
# B1: CGCGCUU (DNA:RNA)
# RNA: GGGAGACCGGAAUUCAGAUUGUCCCGCGCUUUUAAAUCCCGUCGUAGCCACCA
# DNA 1: CAATCTGAATTCCGGTCTCCC
# DNA 2: TGGTGGCTACGACGGGATT
# B2: AGAAGCG (DNA:RNA)
# RNA: B1 RNA with C25A, C27A, G28A, C29G, U30C, U31G
# DNA 1: CAATCTGAATTCCGGTCTCCC
# DNA 2: TGGTGGCTACGACGGGATT
# B3: CUCCUCC (DNA:RNA)
# RNA: B1 RNA with G26U, G28C, C29U, U30C, U31C
# DNA 1: CAATCTGAATTCCGGTCTCCC
# DNA 2: TGGTGGCTACGACGGGATT
# B4: CCUGCAU (DNA:RNA)
# RNA: B1 RNA with G26C, C27U, U30A
# DNA 1: CAATCTGAATTCCGGTCTCCC
# DNA 2: TGGTGGCTACGACGGGATT
# B5: UGAAUCU (DNA:RNA)
# RNA: B1 RNA with C25U, C27A, G28A, C29U, U30C
# DNA 1: CAATCTGAATTCCGGTCTCCC
# DNA 2: TGGTGGCTACGACGGGATT
# B6: CUGCAGA (DNA:RNA)
# RNA: B1 RNA with G26U, C27G, G28C, C29A, U30G, U31A
# DNA 1: CAATCTGAATTCCGGTCTCCC
# DNA 2: TGGTGGCTACGACGGGATT
# B7: CUGCAUC (DNA:RNA)
# RNA: B1 RNA with G26U, C27G, G28C, C29A, U31C
# DNA 1: CAATCTGAATTCCGGTCTCCC
# DNA 2: TGGTGGCTACGACGGGATT
# B8: UGCAAUC (DNA:RNA)
# RNA: B1 RNA with C25U, G28A, C29A, U31C
# DNA 1: CAATCTGAATTCCGGTCTCCC
# DNA 2: TGGTGGCTACGACGGGATT
# B9: UGCAUCU (DNA:RNA)
# RNA: B1 RNA with C25U, G28A, C29U, U30C
# DNA 1: CAATCTGAATTCCGGTCTCCC
# DNA 2: TGGTGGCTACGACGGGATT
# B10: AGCAGCA (DNA:RNA)
# RNA: B1 RNA with C25A, G28A, C29G, U30C, U31A
# DNA 1: CAATCTGAATTCCGGTCTCCC
# DNA 2: TGGTGGCTACGACGGGATT
# B11: ACAAAUC (DNA:RNA)
# RNA: B1 RNA with C25A, G26C, C27A, G28A, C29A, U31C
# DNA 1: CAATCTGAATTCCGGTCTCCC
# DNA 2: TGGTGGCTACGACGGGATT
# B12: UUGGAUG (DNA:RNA)
# RNA: B1 RNA with C25U, G26U, C27G, C29A, U31G
# DNA 1: CAATCTGAATTCCGGTCTCCC
# DNA 2: TGGTGGCTACGACGGGATT
# B13: UUGGAUC (DNA:RNA)
# RNA: B1 RNA with C25U, G26U, C27G, C29A, U31C
# DNA 1: CAATCTGAATTCCGGTCTCCC
# DNA 2: TGGTGGCTACGACGGGATT
# B14: GUGGAUG (DNA:RNA)
# RNA: B1 RNA with C25G, G26U, C27G, C29A, U31G
# DNA 1: CAATCTGAATTCCGGTCTCCC
# DNA 2: TGGTGGCTACGACGGGATT
# B15: UUGGAGA (DNA:RNA)
# RNA: B1 RNA with C25U, G26U, C27G, C29A, U30G, U31A
# DNA 1: CAATCTGAATTCCGGTCTCCC
# DNA 2: TGGTGGCTACGACGGGATT
# B16: GCGUGGA (DNA:RNA)
# RNA: GGGAGACCGGAAUUCAGAUUGUCCGCGUGGAUUAAAUCCCGUCGUAGCCACCA
# DNA 1: CAATCTGAATTCCGGTCTCCC
# DNA 2: TGGTGGCTACGACGGGATT
# B17: GUGGAGA (DNA:RNA)
# RNA: B16 RNA with C26U, U28G, G29A
# DNA 1: CAATCTGAATTCCGGTCTCCC
# DNA 2: TGGTGGCTACGACGGGATT
# B18: GUGGAUC (DNA:RNA)
# RNA: B1 RNA with C25G, G26U, C27G, C29A, U31C
# DNA 1: CAATCTGAATTCCGGTCTCCC
# DNA 2: TGGTGGCTACGACGGGATT
# B19: UUGGAUU (DNA:RNA)
# RNA: B1 RNA with C25U, G26U, C27G, C29A
# DNA 1: CAATCTGAATTCCGGTCTCCC
# DNA 2: TGGTGGCTACGACGGGATT
# B20: GUGGAUU (DNA:RNA)
# RNA: B1 RNA with C25G, G26U, C27G, C29A
# DNA 1: CAATCTGAATTCCGGTCTCCC
# DNA 2: TGGTGGCTACGACGGGATT
# B21: GGCCUAA (DNA:RNA)
# RNA: B1 RNA with C25G, G28C, C29U, U30A, U31A
# DNA 1: CAATCTGAATTCCGGTCTCCC
# DNA 2: TGGTGGCTACGACGGGATT
# B22: GUUCGUA (DNA:RNA)
# RNA: B16 RNA with C26U, G27U, U28C, G30U
# DNA 1: CAATCTGAATTCCGGTCTCCC
# DNA 2: TGGTGGCTACGACGGGATT
# B23: UUCUUCA (DNA:RNA)
# RNA: B16 RNA with G25U, C26U, G27C, G29U, G30C
# DNA 1: CAATCTGAATTCCGGTCTCCC
# DNA 2: TGGTGGCTACGACGGGATT
# B24: UGCGUAU (DNA:RNA)
# RNA: B1 RNA with C25U, C29U, U30A
# DNA 1: CAATCTGAATTCCGGTCTCCC
# DNA 2: TGGTGGCTACGACGGGATT
# B25: AUAGGAG (DNA:RNA)
# RNA: B1 RNA with C25A, G26U, C27A, C29G, U30A, U31G
# DNA 1: CAATCTGAATTCCGGTCTCCC
# DNA 2: TGGTGGCTACGACGGGATT
# B26: CAGGGCG (DNA:RNA)
# RNA: B1 RNA with G26A, C27G, C29G, U30C, U31G
# DNA 1: CAATCTGAATTCCGGTCTCCC
# DNA 2: TGGTGGCTACGACGGGATT
# B27: GAUCCAA (DNA:RNA)
# RNA: B16 RNA with C26A, G27U, U28C, G29C, G30A
# DNA 1: CAATCTGAATTCCGGTCTCCC
# DNA 2: TGGTGGCTACGACGGGATT
# B28: AGCUUUC (DNA:RNA)
# RNA: B1 RNA with C25A, G28U, C29U, U31C
# DNA 1: CAATCTGAATTCCGGTCTCCC
# DNA 2: TGGTGGCTACGACGGGATT
# B29: CGAUGCG (DNA:RNA)
# RNA: B1 RNA with C27A, G28U, C29G, U30C, U31G
# DNA 1: CAATCTGAATTCCGGTCTCCC
# DNA 2: TGGTGGCTACGACGGGATT
# B30: GAAUCCC (DNA:RNA)
# RNA: B16 RNA with C26A, G27A, G29C, G30C, A31C
# DNA 1: CAATCTGAATTCCGGTCTCCC
# DNA 2: TGGTGGCTACGACGGGATT
# B31: GAAUGCG (DNA:RNA)
# RNA: B16 RNA with C26A, G27A, G30C, A31G
# DNA 1: CAATCTGAATTCCGGTCTCCC
# DNA 2: TGGTGGCTACGACGGGATT
# B32: GAAUGCC (DNA:RNA)
# RNA: B16 RNA with C26A, G27A, G30C, A31C
# DNA 1: CAATCTGAATTCCGGTCTCCC
# DNA 2: TGGTGGCTACGACGGGATT
# B33: GGAUGCC (DNA:RNA)
# RNA: B16 RNA with C26G, G27A, G30C, A31C
# DNA 1: CAATCTGAATTCCGGTCTCCC
# DNA 2: TGGTGGCTACGACGGGATT
# B34: CGAUGCC (DNA:RNA)
# RNA: B1 RNA with C27A, G28U, C29G, U30C, U31C
# DNA 1: CAATCTGAATTCCGGTCTCCC
# DNA 2: TGGTGGCTACGACGGGATT
# Target: T1, RBFOX1 RRM RbFoxmut (Fox-RRM*) (Homo sapiens, UniProt Q9NWB1 109-208, R118D;E147R;N151S;E152T)
# T1 sequence: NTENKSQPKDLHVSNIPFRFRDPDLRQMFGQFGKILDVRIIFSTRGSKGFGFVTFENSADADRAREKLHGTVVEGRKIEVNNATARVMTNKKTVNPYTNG
# Assay: EMSA; HiTS-Eq, 1 nM pool, 10 min; buffer printed only for the single-RNA assays: 10 mM Tris pH 7.5, 150 mM NaCl, 3.4 mM EDTA, 0.001% NP-40, 30 C
# Settings: tags: His6 N-terminal (pET28a); label: 5' 32P
# Procedure, shortened: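 Relative association constants, normalised to the cognate motif, were derived by comparing read counts of each RNA species with those of the control reaction. The RNA sequenced was the free fraction, separated by 8% native PAGE after a 10 min equilibration in 50 µL of 1 nM 5′-radiolabelled RNA (7 randomized nucleotides) with increasing concentrations of purified wild-type or mutant RbFox RRM.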
row,Binder,binding signal
1,B1,0.1 KA relative to UGCAUGU
2,B2,0.107 KA relative to UGCAUGU
3,B3,0.0813 KA relative to UGCAUGU
4,B4,0.139 KA relative to UGCAUGU
5,B5,0.244 KA relative to UGCAUGU
6,B6,0.136 KA relative to UGCAUGU
7,B7,0.457 KA relative to UGCAUGU
8,B8,0.102 KA relative to UGCAUGU
9,B9,0.727 KA relative to UGCAUGU
10,B10,0.14 KA relative to UGCAUGU
11,B11,0.0702 KA relative to UGCAUGU
12,B12,0.61 KA relative to UGCAUGU
13,B13,0.321 KA relative to UGCAUGU
14,B14,1.04 KA relative to UGCAUGU
15,B15,0.0955 KA relative to UGCAUGU
16,B16,0.092 KA relative to UGCAUGU
17,B17,0.118 KA relative to UGCAUGU

row,Binder,binding signal
1,B18,0.357 KA relative to UGCAUGU
2,B19,0.106 KA relative to UGCAUGU
3,B20,0.1 KA relative to UGCAUGU
4,B21,0.0594 KA relative to UGCAUGU
5,B22,0.155 KA relative to UGCAUGU
6,B23,0.111 KA relative to UGCAUGU
7,B24,0.143 KA relative to UGCAUGU
8,B25,0.097 KA relative to UGCAUGU
9,B26,0.123 KA relative to UGCAUGU
10,B27,0.0776 KA relative to UGCAUGU
11,B28,0.0646 KA relative to UGCAUGU
12,B29,0.113 KA relative to UGCAUGU
13,B30,0.0694 KA relative to UGCAUGU
14,B31,0.763 KA relative to UGCAUGU
15,B32,0.356 KA relative to UGCAUGU
16,B33,0.168 KA relative to UGCAUGU
17,B34,0.206 KA relative to UGCAUGU
